Results on 5 compounds are retold here after PubChem BioAssay.

The nature of test [1]: inhibitors of CD8+ T cell-vesicle binding, pilot screen, LFA-1/ICAM-1 modulator project, MLPCN validation set, flow cytometry (AID 2523;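 active = response below a set limit, under 55% cells CD8-positive and vesicle-bound, and CD8 cells' 90th-percentile brightness under 279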;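 for vesicle binding response: mean PE anti-B7-1 fluorescence of CD8+ cells relative to row control; 100% = QL9-loaded vesicles with DMSO vehicle in the same plate row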). The following applies: 2C mouse CD8+ T cells, at 7 µM, stronger effect = lower value; double positive events: measured here: CD8+/vesicle+ event percentage. In general terms: Flow cytometry measures light scatter and fluorescence of single cells or particles in a stream.

Test [2] addresses Integrin beta-1 (Homo sapiens) + Integrin alpha-4 (Homo sapiens) (UniProt P13612+P05556). The test is described as follows: inhibition of HUTS-21 binding to VLA-4, pilot screen, VLA-4 allosteric modulator project, U937 cells, HUTS-21 mAb, flow cytometry, validation set (AID 2674;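 active = inhibition above 50%, about 3 SD of the validation set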;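 note: antibody binding induced by the VLA-4 ligand LDV present at three times its Kd; 0% = LDV ligand with antibody and no compound and 100% = antibody without LDV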). Particulars: HUTS-21 LIBS mAb binding, at 6.7 µM, stronger effect = higher value, binding induced by LDV ligand.

Test [3] is described as follows: superoxide lowering in aged yeast cells, pilot screen, validation compound set (AID 2706;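 active = superoxide response below 65% of plate, a cut near 3 SD across the whole screen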;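 note: yeast exposed to compound for one week at 30 degrees C before staining; 100% = mean of all compound wells on the same plate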). The following applies: S. cerevisiae aging, superoxide DHE fluorescence; at 10 µM, stronger effect = lower value.
Test [4] concerns the target Beta-adrenergic receptor kinase 1 (Homo sapiens) (UniProt P25098). The test is described as follows: GRK2 binders displacing RNA aptamer, biochemical, validation, human GRK2, bead flow cytometry (AID 488806;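 active = aptamer binding inhibition above 30%, about 3 SD of noise from non-fluorescent compounds; inactive = inhibition at or below 30%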). Particulars: bead-bound GRK2, FAM-aptamer displacement, at 10 µM, stronger effect = higher value.
Test [5] addresses Beta-2 adrenergic receptor (Homo sapiens) (UniProt P07550). Kind of test: beta2AR agonists driving receptor internalization, pilot screen, cell-based, FAP fluorogen, flow cytometry, validation set (AID 504459).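 Note: agonist-driven loss of surface beta2AR via internalization measured by FAP dye flow cytometry.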 Particulars: Am2.2-beta2AR cells, FAP surface receptor flow cytometry; at 10 µM; stronger effect = higher value.
Test [6] deals with AP-2 complex subunit beta (Homo sapiens) (UniProt P63010). The test is described as follows: inhibitors of arrestin peptide binding to AP2, pilot screen, biochemical, validation set, GST-AP2 beads, flow cytometry (AID 504541;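 active = inhibition above 54%, about 3 SD of non-fluorescent compounds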;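 note: AP2 carries R879A mutation and is captured from E. coli lysate; bead-bound FITC arrestin peptide fluorescence measuring arrestin peptide binding to AP2; 0% = DMSO wells and 100% = excess unlabeled arrestin peptide control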). Particulars: FITC arrestin peptide, at 10 µM, stronger effect = higher value, AP2 beta2 appendage fragment, R879A mutant.
The nature of test [7]: yeast V-ATPase proton transport modulators, S. cerevisiae, pHLuorin, HTS validation (AID 504600; in the data active = response above about 15%;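 note: plate controls were DMSO for no effect and reference compound for full effect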). The following applies: S. cerevisiae pHLuorin cytosolic pH, at 10 µM, stronger effect = higher value.
For test [8], the system named is anti-desmoglein-3 scFv antibody binding to human DSG3. Kind of test: inhibitors of anti-DSG3 scFv binding to DSG3, pilot screen, biochemical, validation compound set, bead-based, flow cytometry (AID 588368;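 active = binding below the plate cutoff, the plate median minus 3 SD, with a reading above zero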;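 note: signal is the median channel fluorescence of bead-bound GFP antibody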). Particulars: Protein G beads, DSG3-Fc, scFv-GFP binding, at 10 µM, stronger effect = lower value.
Test [9] is described as follows: inhibitors of fungal efflux pumps CDR1, CDR2, MDR1, pilot screen, validation compound set, multiplex, phenotypic (AID 588506;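 active = efflux inhibition above 0.42, the validation set average plus 4 SD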;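 note: Nile Red retained in cells so higher fluorescence means more efflux inhibition; 0 = negative control wells and 1 = enniatin B 25 µM full block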). Particulars: S. cerevisiae pump-expressing triplex, Nile Red efflux flow cytometry; at 10 µM; stronger effect = higher value; the pumps come from Candida albicans.
For test [10], the target named is ATP-binding cassette sub-family B member 6 (Homo sapiens) (UniProt Q9NP58). The test is described as follows: ABCB6 transporter inhibitors, pilot screen, K562-ABCB6 cells, flow cytometry, validation set (AID 588550;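 active = inhibition above the screen-wide mean plus 3 SD, about 51%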;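 note: 0% = DMSO wells and 100% = benzethonium chloride 70 µM positive control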). Particulars: K562-ABCB6 porphyrin accumulation, 1 h, at 10 µM, stronger effect = higher value.
The nature of test [11]: promoters of myeloid differentiation in arrested cells, primary screen, cell-based, GFP/MAC1 double positive, flow cytometry, validation set (AID 588685;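 active = differentiation response of at least 50%, scaled between solvent and reference control, from cells with both markers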;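 note: compound exposure lasts four days before antibody staining and flow analysis; 0% = DMSO wells and 100% = 5 µM fulvestrant positive control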). Particulars: ER-HoxA9 marrow cells, stronger effect = higher value, normalized: vehicle 0, fulvestrant 100.

The source made the active and inactive calls.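 Rule for the calls, unless noted: active = percent response above 42, roughly 3 SD of non-fluorescent test compounds; inactive = the rest.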

A word on the inhibition: it is the change of the read-out against control, counted positive when it falls.

Sequence of AP-2 complex subunit beta (Homo sapiens) (P63010 whole entry, looked up, the tested form may be a part, one chain of several): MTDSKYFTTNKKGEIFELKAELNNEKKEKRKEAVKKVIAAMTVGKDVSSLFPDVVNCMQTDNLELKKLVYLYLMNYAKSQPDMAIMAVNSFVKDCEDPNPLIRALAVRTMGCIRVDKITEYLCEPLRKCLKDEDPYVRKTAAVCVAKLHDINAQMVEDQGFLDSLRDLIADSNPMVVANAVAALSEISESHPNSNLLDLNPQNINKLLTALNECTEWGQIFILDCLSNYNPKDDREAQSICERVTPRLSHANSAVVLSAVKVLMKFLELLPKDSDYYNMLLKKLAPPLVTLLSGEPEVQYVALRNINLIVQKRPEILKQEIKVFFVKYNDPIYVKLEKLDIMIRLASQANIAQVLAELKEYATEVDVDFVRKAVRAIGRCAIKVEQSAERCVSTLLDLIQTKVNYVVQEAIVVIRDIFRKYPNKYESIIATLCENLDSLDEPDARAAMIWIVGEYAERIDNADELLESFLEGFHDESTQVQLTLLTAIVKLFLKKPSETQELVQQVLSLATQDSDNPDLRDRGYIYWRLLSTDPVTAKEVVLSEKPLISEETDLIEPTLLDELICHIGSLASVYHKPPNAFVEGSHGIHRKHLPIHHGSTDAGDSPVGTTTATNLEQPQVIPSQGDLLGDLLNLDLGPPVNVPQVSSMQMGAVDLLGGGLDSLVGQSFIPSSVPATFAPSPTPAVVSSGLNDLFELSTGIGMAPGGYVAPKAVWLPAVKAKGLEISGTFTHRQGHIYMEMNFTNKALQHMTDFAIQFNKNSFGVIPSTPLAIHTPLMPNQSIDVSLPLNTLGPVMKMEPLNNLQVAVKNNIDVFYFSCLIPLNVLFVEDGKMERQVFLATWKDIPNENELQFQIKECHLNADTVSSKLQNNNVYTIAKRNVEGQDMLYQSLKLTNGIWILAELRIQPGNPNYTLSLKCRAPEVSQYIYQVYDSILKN
Sequence of ATP-binding cassette sub-family B member 6 (Homo sapiens) (Q9NP58 whole entry, looked up): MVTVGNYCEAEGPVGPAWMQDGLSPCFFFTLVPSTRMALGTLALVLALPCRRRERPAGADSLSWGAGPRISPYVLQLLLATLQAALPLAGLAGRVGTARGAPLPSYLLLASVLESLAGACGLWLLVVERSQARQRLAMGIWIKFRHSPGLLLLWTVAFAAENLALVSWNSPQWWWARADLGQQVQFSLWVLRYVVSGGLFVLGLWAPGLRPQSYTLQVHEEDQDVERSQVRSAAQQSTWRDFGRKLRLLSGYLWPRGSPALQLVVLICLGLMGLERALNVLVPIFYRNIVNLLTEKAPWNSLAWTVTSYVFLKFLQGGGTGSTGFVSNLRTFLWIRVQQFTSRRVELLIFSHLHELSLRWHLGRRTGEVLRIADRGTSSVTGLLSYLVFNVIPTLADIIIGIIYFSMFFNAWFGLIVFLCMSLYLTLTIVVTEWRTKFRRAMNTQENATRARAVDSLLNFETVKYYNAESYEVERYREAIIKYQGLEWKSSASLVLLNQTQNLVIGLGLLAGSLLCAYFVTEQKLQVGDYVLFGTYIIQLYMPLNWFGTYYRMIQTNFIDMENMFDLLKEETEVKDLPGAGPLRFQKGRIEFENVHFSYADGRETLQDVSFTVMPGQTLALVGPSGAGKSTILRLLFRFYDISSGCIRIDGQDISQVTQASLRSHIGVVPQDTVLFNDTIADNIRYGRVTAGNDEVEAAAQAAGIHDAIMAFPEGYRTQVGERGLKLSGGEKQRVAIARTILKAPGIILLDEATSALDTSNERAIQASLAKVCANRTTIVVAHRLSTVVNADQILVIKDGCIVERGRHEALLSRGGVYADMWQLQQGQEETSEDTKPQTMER
Sequence of Beta-adrenergic receptor kinase 1 (Homo sapiens) (P25098 whole entry, looked up): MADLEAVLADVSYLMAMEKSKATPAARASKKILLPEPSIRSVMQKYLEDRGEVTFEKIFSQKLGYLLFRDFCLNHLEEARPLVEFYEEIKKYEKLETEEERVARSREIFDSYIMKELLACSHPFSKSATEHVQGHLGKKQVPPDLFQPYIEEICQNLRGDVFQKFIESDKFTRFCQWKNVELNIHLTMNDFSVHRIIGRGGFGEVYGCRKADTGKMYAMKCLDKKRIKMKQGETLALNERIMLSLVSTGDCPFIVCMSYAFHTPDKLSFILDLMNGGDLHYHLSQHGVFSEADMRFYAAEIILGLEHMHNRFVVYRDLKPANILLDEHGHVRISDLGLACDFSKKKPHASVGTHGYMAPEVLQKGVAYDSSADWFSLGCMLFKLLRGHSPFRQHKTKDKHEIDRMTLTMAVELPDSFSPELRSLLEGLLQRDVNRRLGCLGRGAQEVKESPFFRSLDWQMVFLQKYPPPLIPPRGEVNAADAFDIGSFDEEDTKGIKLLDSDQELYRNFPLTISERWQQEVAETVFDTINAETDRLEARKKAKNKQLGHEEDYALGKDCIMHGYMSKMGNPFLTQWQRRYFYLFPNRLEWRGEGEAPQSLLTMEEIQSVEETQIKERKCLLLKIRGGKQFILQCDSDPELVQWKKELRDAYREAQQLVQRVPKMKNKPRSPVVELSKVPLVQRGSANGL
Sequence of Beta-2 adrenergic receptor (Homo sapiens) (P07550 whole entry, looked up): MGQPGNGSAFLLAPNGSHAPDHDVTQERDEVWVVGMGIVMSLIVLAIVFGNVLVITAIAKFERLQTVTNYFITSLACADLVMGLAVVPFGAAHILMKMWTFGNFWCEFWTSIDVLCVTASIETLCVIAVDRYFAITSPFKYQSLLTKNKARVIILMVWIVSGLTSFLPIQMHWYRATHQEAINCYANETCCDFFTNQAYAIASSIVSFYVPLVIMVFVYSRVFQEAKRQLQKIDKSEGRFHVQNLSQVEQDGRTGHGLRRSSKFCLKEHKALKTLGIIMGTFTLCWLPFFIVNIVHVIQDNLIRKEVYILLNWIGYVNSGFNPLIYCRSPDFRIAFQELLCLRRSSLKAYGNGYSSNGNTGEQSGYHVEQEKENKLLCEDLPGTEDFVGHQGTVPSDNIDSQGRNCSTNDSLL
Sequence of Integrin beta-1 (Homo sapiens) + Integrin alpha-4 (Homo sapiens) (P05556 whole entry, looked up): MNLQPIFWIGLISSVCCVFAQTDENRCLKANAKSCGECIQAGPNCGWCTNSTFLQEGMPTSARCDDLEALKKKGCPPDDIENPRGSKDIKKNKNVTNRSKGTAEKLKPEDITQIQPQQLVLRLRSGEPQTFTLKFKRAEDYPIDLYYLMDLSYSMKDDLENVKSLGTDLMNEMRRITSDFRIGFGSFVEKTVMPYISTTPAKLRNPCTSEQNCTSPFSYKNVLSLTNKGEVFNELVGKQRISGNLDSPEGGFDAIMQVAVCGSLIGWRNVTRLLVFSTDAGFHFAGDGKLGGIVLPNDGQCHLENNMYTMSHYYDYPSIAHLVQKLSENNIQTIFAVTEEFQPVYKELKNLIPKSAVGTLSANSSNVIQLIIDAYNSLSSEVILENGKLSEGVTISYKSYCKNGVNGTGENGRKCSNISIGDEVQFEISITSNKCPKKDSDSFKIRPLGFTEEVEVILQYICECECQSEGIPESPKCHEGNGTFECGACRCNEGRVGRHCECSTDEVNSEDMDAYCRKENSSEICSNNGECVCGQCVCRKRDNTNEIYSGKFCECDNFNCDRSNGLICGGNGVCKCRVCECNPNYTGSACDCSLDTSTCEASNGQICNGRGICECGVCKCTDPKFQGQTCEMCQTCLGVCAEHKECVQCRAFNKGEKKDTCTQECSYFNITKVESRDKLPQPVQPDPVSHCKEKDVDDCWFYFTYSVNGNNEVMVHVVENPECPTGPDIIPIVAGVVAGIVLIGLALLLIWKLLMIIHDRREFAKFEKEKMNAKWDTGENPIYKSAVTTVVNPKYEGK
Sequence of Integrin beta-1 (Homo sapiens) + Integrin alpha-4 (Homo sapiens) (P13612 whole entry, looked up): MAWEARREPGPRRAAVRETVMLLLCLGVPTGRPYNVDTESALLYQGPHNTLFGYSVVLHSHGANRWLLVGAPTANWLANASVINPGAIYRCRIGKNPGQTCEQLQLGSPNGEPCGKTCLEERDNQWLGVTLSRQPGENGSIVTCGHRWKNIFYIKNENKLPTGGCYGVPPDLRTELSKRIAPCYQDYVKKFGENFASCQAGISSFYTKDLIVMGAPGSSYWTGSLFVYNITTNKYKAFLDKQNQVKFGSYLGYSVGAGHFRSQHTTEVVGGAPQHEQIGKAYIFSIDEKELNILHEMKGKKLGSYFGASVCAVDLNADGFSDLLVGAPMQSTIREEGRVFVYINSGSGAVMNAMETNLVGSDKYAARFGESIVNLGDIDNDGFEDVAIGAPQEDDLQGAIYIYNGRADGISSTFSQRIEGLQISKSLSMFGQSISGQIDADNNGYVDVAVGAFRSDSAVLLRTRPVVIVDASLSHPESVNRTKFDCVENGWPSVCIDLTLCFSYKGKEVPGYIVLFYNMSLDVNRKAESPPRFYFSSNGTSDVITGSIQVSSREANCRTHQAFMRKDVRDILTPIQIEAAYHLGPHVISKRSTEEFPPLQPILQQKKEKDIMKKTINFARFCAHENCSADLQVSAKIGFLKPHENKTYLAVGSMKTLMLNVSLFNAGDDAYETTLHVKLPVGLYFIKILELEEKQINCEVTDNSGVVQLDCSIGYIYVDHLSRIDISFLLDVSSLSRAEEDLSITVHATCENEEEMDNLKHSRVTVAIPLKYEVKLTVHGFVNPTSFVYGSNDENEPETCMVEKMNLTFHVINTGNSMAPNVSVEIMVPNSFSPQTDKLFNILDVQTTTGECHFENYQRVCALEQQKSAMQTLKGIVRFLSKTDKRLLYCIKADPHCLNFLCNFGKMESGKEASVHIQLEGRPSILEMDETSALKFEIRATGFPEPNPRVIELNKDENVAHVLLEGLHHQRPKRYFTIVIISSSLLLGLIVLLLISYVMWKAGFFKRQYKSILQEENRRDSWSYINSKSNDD

The compound `CNc1nc(Nc2ccccc2)nc(OCC(F)(F)F)n1` registered a double positive events in [1] of 64.8%. Moreover, the vesicle binding response in test [1] was 135% (inactive). The inhibition in [2] was 6.95% (inactive); in [6], 44.3% (inactive); in test [10] it was -3% (inactive). The superoxide response (% of plate) in [3] is 98.2% (inactive). For the same compound, the aptamer binding inhibition in [4] was -3% (inactive). Further, the response in [5] was -3.68% (inactive); in test [7] it was -7.15% (inactive). In addition, the binding (% of control) in test [8] was 101% (inactive). In addition, in test [9], the efflux inhibition (fraction of control) was -0.185 (inactive). Besides, the differentiation response in test [11] was 4.2% (inactive).

The compound `CC(=O)NCCCC(=O)NC(CCC(=O)OCc1ccccc1)C(=O)OCc1ccccc1` (stereo not given) gave a double positive events in [1] of 72.6%. Moreover, in test [1], the vesicle binding response is 425% (inactive). Besides, the inhibition was 5.03% (inactive) in test [2], -8.67% (inactive) in test [6] and 2% (inactive) in [10]. Moreover, the superoxide response (% of plate) in test [3] was 86.7% (inactive). Besides, in test [4], the aptamer binding inhibition was 1% (inactive). The results for the response in [5] and in [7] were 6.65% (inactive) and -0.06% (inactive), respectively. Also, the binding (% of control) in test [8] was 96.8% (inactive). In addition, the efflux inhibition (fraction of control) in test [9] is 0.4 (inactive). Besides, the differentiation response in test [11] is 34.4% (inactive).

`O=c1oc2c(CN3CCN(CCO)CC3)c(O)ccc2cc1-c1ccccn1`: the double positive events in test [1] turned out to be 62.7%. For the same compound, the vesicle binding response in [1] was 150% (inactive). The inhibition is -14.9% (inactive) in test [2], -9.17% (inactive) in test [6] and 15% (inactive) in test [10]. In addition, in [3], the superoxide response (% of plate) is 88.3% (inactive). Besides, the aptamer binding inhibition in test [4] was -1% (inactive). Also, the values for the response in test [5] and in test [7] were 59.8% (active) and 5.97% (inactive), respectively. The binding (% of control) in test [8] was 109% (inactive). Further, the efflux inhibition (fraction of control) in [9] was -0.06 (inactive). Moreover, the differentiation response in test [11] was 10.6% (inactive).

`NS(=O)(=O)c1cc2c(cc1C(F)(F)F)NCNS2(=O)=O` had a double positive events in [1] of 80.6%. For the same compound, the vesicle binding response in [1] is 205% (inactive). The inhibition in test [2] is 10.8% (inactive); in test [6], 1.9% (inactive); in [10], 11% (inactive). Moreover, the superoxide response (% of plate) in test [3] was 92.9% (inactive). The aptamer binding inhibition in test [4] is 5% (inactive). The response in test [5] is -9.47% (inactive); in test [7], 1.35% (inactive). In test [8], the binding (% of control) was 101% (inactive). The efflux inhibition (fraction of control) in [9] is -0.04 (inactive). Moreover, the differentiation response in test [11] is -3.02% (inactive).

Turning to `COc1cccc(OC2OC3COC(C)(C)OC3C(O)C2NC(C)=O)c1` (stereo not given), the double positive events in [1] stood at 63.6%. Besides, in test [1], the vesicle binding response is 203% (inactive). Also, the values for the inhibition in test [2], in test [6] and in test [10] were 5.61% (inactive), 2.96% (inactive) and 30% (inactive), respectively. In addition, in test [3], the superoxide response (% of plate) is 97.8% (inactive). Also, the aptamer binding inhibition in [4] is 2% (inactive). The response in test [5] is 2.82% (inactive); in [7], 6.08% (inactive). For the same compound, the binding (% of control) in [8] was 103% (inactive). In addition, the efflux inhibition (fraction of control) in [9] is 0.1 (inactive). Also, the differentiation response in test [11] is -11.9% (inactive).
